More than one record can exist for a structure, and the calls need not agree. Calls of active or inactive are those of the source. Rule for the calls: active = hit-call score of the fitted dose curve at least 0.9, where 1 is the maximum; inactive = score below 0.9.
Read-out: Monokine induced gamma interferon (MIG), CXCL9 (gene 4283)
Experiment: BSK_hDFCGF_MIG: BioMAP Diversity Plus: hDFCGF Assay for Monokine induced gamma interferon (MIG) Biomarker Activity (AID 2283063)
Conditions: primary human foreskin fibroblasts; actives raise or lower the signal
Procedure: BSK_hDFCGF is a cell-based, multiplexed-readout assay that uses foreskin fibroblast, a human skin primary cell, with measurements taken at 24 hours after chemical dosing in a 96-well plate.BSK_hDFCGF_MIG is an assay component measured in the BSK_hDFCGF assay. It measures MIG antibody related to regulation of gene expression using ELISA technology.Data from the assay component BSK_hDFCGF_MIG was analyzed into 1 assay endpoint. This assay endpoint, BSK_hDFCGF_MIG, was analyzed with bidirectional fitting relative to DMSO as the negative control and baseline of activity. Using a type of binding reporter, gain or loss-of-signal activity can be used to understand changes in the signaling as they relate to the gene CXCL9. Furthermore, this assay endpoint can be referred to as a primary readout, because this assay has produced multiple assay endpoints where this one serves a signaling function. To generalize the intended target to other relatable targets, this assay endpoint is annotated to the cytokine intended target family, where the subfamily is chemotactic factor.
The levels of cell surface (or secreted, indicated by the prefix "s") biomarker endpoints were measured by ELISA. Overt cytotoxicity to cells in confluent adherent cultures (all systems other than the BT system) was assessed by measuring total protein levels using sulforhodamine B (SRB) staining in parallel cultures at the time of biomarker measurements, indicated as SRB endpoints. For proliferation assays for adherent cell types, individual cell types are cultured at sub-confluence and relative cell numbers quantified by SRB staining at time points optimized for each system (48 h: 3C and CASM3C systems; 72 h: BT and HDF3CGF systems; 96 h: SAg system). SRB was performed by staining cells with 0.1% SRB after fixation with 10% TCA and reading wells at 560 nm.Viability and proliferation of PBMC (T cells) was quantified by Alamar Blue reduction for the SAg and BT systems. For PBMC viability (referred to as PBMC Cytotoxicity within the assay endpoint names), cells were plated (75,000/well in a 96-well plate) and then chemical samples added for 1 h before addition of activators, SEB and TSST-1 (20 ng/mL final concentration each). Cells were incubated for 90 h. Then, Alamar Blue (20 uL/well) (Invitrogen, Cat DAL1100) was added for 6 h, and the plates were read with a fluorescence microplate reader at 546/580 nm (excitation/emission). For PBMC proliferation, cells were plated and activated as above but incubated for only 16 h prior to addition of Alamar Blue. Plates were read after 6 h.

| Structure (SMILES) | outcome | AC50 |
| --- | --- | --- |
| CC1COc2ccccc2N1C(=O)C(Cl)Cl (stereo not given) | inactive | – |
| C[C@H]1C[C@@H]2[C@H]([C@@H](O)C[C@@]3(C)[C@H]2CC[C@]3(O)C(=O)CO)[C@@]2(C)C=CC(=O)C=C12 | inactive | – |
| O=C1CCCCCCCCCCCCCCO1 | inactive | – |
| NCCNCCN | inactive | – |
| O=C(O)c1cn(-c2ccc(F)cc2)c2cc(N3CCNCC3)c(F)cc2c1=O | inactive | – |
| O=P(c1ccccc1)(c1ccccc1)c1ccccc1 | inactive | – |
| COc1cc(C=O)ccc1OC(=O)C(C)C | inactive | – |
| CCCCC/C=C/C=C/C=O | – | 25.1 µM (active) |
| O=C=NC1CCC(CC2CCC(N=C=O)CC2)CC1 (stereo not given) | inactive | – |
| Nc1cc([N+](=O)[O-])ccc1O | inactive | 1.88 µM (active) |
| Cc1ccc(O)c(C(C)(C)C)c1 | – | 36.7 µM (active) |
| c1ccc2sc(SN(C3CCCCC3)C3CCCCC3)nc2c1 | inactive | – |
| Cc1ccc2n[nH]nc2c1 | inactive | – |
| CCCCC(CC)COCCC#N (stereo not given) | inactive | – |
| O=C(O)C[C@H](O)C[C@H](O)/C=C/c1c(C2CC2)nc2ccccc2c1-c1ccc(F)cc1 | inactive | – |
| CCn1c2ccccc2c2cc(N)ccc21 | inactive | – |
| CNC[C@H](O)c1cccc(O)c1 | inactive | – |
| O=C(O)c1cn(C2CC2)c2cc(N3CCNCC3)c(F)cc2c1=O | inactive | – |
| CC(C)(COC(=O)c1ccccc1)COC(=O)c1ccccc1 | inactive | – |
| CC(C)c1ccc(C(C)C)cc1 | inactive | – |

| Structure (SMILES) | outcome | AC50 |
| --- | --- | --- |
| C=CCOC(=O)CCC1CCCCC1 | inactive | – |
| O=[N+]([O-])c1cc(C(F)(F)F)ccc1Cl | inactive | – |
| C=C[Si](OCC)(OCC)OCC | inactive | – |
| Cc1ccc(Nc2ccc(O)c3c2C(=O)c2ccccc2C3=O)cc1 | inactive | – |
| CCC(=O)OCc1ccccc1 | inactive | – |
| OC[C@H]1O[C@H](O[C@]2(CCl)O[C@H](CCl)[C@@H](O)[C@@H]2O)[C@H](O)[C@@H](O)[C@H]1Cl | inactive | – |
| Cc1cc(C2(c3cc(C)c(O)cc3C)OS(=O)(=O)c3ccccc32)c(C)cc1O | inactive | – |
| CC(=O)/C=C/C1=C(C)CCCC1(C)C | inactive | – |
| CC1CCC(C(C)CS)CC1S (stereo not given) | – | 7.33 µM (active) |
| CC[Si](OC(C)=O)(OC(C)=O)OC(C)=O | inactive | – |
| CCc1c(C)cc(N)c(CC)c1N | inactive | – |
| O=C(O)c1ccc([N+](=O)[O-])cc1 | inactive | – |
| CCCCC(CC)COC(=O)/C=C\C(=O)OCC(CC)CCCC (stereo not given) | inactive | – |
| N#Cc1ccc(CC(=NNC(=O)Nc2ccc(OC(F)(F)F)cc2)c2cccc(C(F)(F)F)c2)cc1 | inactive | – |
| OC1OC[C@@H](O)[C@H](O)[C@H]1O (stereo not given in full) | inactive | – |
| CC(C)Oc1ccccc1O | inactive | – |
| CC(=O)[C@H]1CC[C@H]2[C@@H]3CC=C4C[C@@H](O)CC[C@]4(C)[C@H]3CC[C@]12C | inactive | – |
| CCCCCCCCC=O | inactive | – |
| BrC1CCC(Br)C(Br)CCC(Br)C(Br)CCC1Br (stereo not given) | inactive | – |

Reference: PubChem BioAssay (EPA / NIEHS)
